Data on 17 compounds can be found in PubChem BioAssay (NCATS).

“And” between values parts separate entries of the source, which are not always exact repeats. Equal values may be shown once. Records with an inconclusive call do not appear. The source made the active and inactive calls. Unless noted, calls come from the whole dose curve.

A short description of test [1]: qHTS profiling of the MIPE4 collection as inhibitors of Plasmodium falciparum (3D7) proliferation (AID 743344; call rule not given here;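 note: scaled between DMSO vehicle wells and 0.29 µM artemisinin as full inhibition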). The settings on record: P. falciparum 3D7 in erythrocytes, SYBR Green DNA fluorescence, 72 h; at 28.5 µM unless noted. In a few lines:
(§1)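 Erythrocytes infected with P. falciparum (0.3% parasitemia, 2.5% hematocrit) incubated with compounds 72 h at 37 C, 5% CO2. Lysis with saponin/Triton buffer containing SYBR Green I, overnight at room temperature in the dark; DNA fluorescence (485/535 nm) normalised to 0.29 uM artemisinin and DMSO.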

Test [2] can be described thus: qHTS profiling of the MIPE4 collection as inhibitors of Plasmodium falciparum (DD2) proliferation (AID 743345; call rule not given here). The settings on record: P. falciparum Dd2 in erythrocytes, SYBR Green DNA, 72 h; at 28.5 µM unless noted. Summed up:
as §1
(In general: Quantitative high-throughput screening tests each substance at several concentrations.)

A short description of test [3]: qHTS profiling of the MIPE4 collection as inhibitors of Plasmodium falciparum (DD2) proliferation (Rep 2) (AID 743346; call rule not given here). The settings on record: P. falciparum Dd2 in erythrocytes, SYBR Green DNA, 72 h; at 28.5 µM unless noted. Summed up: as §1
A short description of test [4]: qHTS profiling of the MIPE4 collection as inhibitors of Plasmodium falciparum (HB3) proliferation (AID 743347; call rule not given here;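 note: plate controls were DMSO vehicle wells for no effect and artemisinin wells for full effect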). The settings on record: P. falciparum HB3 in erythrocytes, SYBR Green DNA, 72 h; at 28.5 µM unless noted. In a few lines: as §1
Test [5] is described as follows: qHTS for Inhibitors of the Functional Ribonucleoprotein Complex (vRNP) of Lassa (LASV) Arenavirus: LASV Primary Screen - GLuc reporter signal (AID 1347082; calls by dose curve; tested in HEK293 reporter line; note: nearly all actives have a fitted effect of over 60% in size; note: potency is the fitted concentration of half-maximal effect).
The nature of test [6]: qHTS for Inhibitors of the Functional Ribonucleoprotein Complex (vRNP) of Lassa (LASV) Arenavirus: Viability assay - alamar blue signal for LASV Primary Screen (AID 1347083; calls by dose curve; tested in HEK293 reporter line; note: nearly all actives have a fitted effect of over 80% in size; note: potency is the fitted concentration of half-maximal effect).
A short description of test [7]: qHTS for Inhibitors of the Functional Ribonucleoprotein Complex (vRNP) of Lymphocytic Choriomeningitis Arenaviruses (LCMV): Viability assay - alamar blue signal for LCMV Primary Screen (AID 1347085; calls by dose curve; tested in HEK293 reporter line; note: nearly all actives have a fitted effect of over 80% in size; note: potency is the fitted concentration of half-maximal effect).
Test [8] deals with Nucleoprotein (Lymphocytic choriomeningitis virus (strain Armstrong)) (UniProt P09992). Kind of test: qHTS for Inhibitors of the Functional Ribonucleoprotein Complex (vRNP) of Lymphocytic Choriomeningitis Arenaviruses (LCMV): LCMV Primary Screen - GLuc reporter signal (AID 1347086). Note: nearly all actives have a fitted effect of over 70% in size. Note: potency is the fitted concentration of half-maximal effect.
Chain of Nucleoprotein (Lymphocytic choriomeningitis virus (strain Armstrong)) (P09992 whole entry, looked up): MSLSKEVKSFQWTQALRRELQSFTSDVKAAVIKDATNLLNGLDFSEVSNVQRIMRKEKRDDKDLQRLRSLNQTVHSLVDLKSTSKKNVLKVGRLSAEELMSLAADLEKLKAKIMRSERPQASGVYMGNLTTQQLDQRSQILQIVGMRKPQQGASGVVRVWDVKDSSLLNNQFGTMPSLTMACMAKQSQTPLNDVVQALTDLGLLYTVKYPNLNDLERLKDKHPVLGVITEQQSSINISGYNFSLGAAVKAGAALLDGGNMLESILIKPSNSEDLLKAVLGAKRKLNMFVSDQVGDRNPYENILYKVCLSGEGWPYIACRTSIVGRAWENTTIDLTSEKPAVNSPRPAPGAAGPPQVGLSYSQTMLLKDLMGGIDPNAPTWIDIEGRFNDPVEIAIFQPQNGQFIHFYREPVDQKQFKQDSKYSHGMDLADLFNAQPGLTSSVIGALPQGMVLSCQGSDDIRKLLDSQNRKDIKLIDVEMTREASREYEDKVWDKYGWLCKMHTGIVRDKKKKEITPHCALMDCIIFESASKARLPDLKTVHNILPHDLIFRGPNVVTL
For test [9], the target named is Bile acid receptor (Homo sapiens) (UniProt Q96RI1). Nature of the test: qHTS assay for small molecule agonists of farnesoid X receptor signaling (AID 588527).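 Note: series mostly up to about 77 µM; 0% = vehicle basal and 100% = reference agonist.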 The following applies: HEK293T FXR-UAS-bla, beta-lactamase ratio, 16 h; activation: stronger effect = higher value. Summed up:
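FXR-UAS-bla HEK293T cells (10% dialyzed FBS) preincubated 5-7 h at 37 C, then compounds at up to 92 uM for 16 h at 37 C. CCF4 beta-lactamase read-out after 2 h RT. Normalized to chenodeoxycholic acid (100 uM) and DMSO; Hill fit gave EC50 and efficacy.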

Test [10] has as its target Peroxisome proliferator-activated receptor delta (Homo sapiens) (UniProt Q03181). Nature of the test: qHTS assay for small molecule agonists of peroxisome proliferator-activated receptor delta signaling (AID 588534).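 Note: 0% = DMSO basal wells and 100% = positive control agonist at 10 µM.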 In a few lines:
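Cell-based beta-lactamase reporter assay run in agonist mode: cells seeded and incubated 5 hrs at 37 C, compounds added and incubated 18 hrs at 37 C. CCF4 dye fluorescence read after 2 hrs at RT; EC50 and efficacy from Hill fits.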

Test [11] concerns the target Cytochrome P450 3A4 (Homo sapiens) (UniProt P08684). Nature of the test: qHTS Assay for Inhibitors and Substrates of Cytochrome P450 3A4 (AID 884; active = well fitted curve in the direction sought with a large enough effect; an effect the other way counts as inactive or inconclusive; note: potency is the fitted concentration of half-maximal effect; nearly all actives have a fitted effect of over 50% in size). Summed up: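 20 nM human CYP3A4 with 25 uM Luciferin-PPXE (at KM) in 200 mM KPO4, preincubated 10 min with compound; NADPH regeneration started a 60 min RT reaction. Luciferin detected by luminescence, normalized to 57 uM ketoconazole as full inhibition.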

Test [12] has the same target. Kind of test: qHTS Assay for Activators of Cytochrome P450 3A4 (AID 885; active = well fitted curve in the direction sought with a large enough effect; an effect the other way counts as inactive or inconclusive; note: nearly all actives have a fitted effect of over 65% in size). In a few lines:
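Human CYP3A4 (20 nM) with Luciferin-PPXE at 25 uM (its KM) in 200 mM KPO4; 10 min compound preincubation, then NADPH regeneration and 60 min reaction at RT. Luciferin read by luminescence; normalized to 57 uM ketoconazole full inhibition.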

A short description of test [13]: MultiTox-Fluor Cytotoxicity Assay - LYMP1-002 - Dead Cells (AID 960; active = well fitted curve in the direction sought with a large enough effect; an effect the other way counts as inactive or inconclusive; note: potency is the fitted concentration of half-maximal effect; nearly all actives have a fitted effect of over 60% in size). Summed up:
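Human lymphoblastoid cells (LYMP1-002), 2500/well in complete medium, were exposed to compounds for 16 hr at 37 C. Dead-cell protease activity was read as bis-AAF-R110 fluorescence (Ex/Em 485/520), normalized to DMSO and 15 uM tetraoctylammonium bromide; AC50 from Hill fits.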

The target of test [14] is Glucocorticoid receptor (Homo sapiens) (UniProt P04150). Kind of test: qHTS assay for small molecule agonists of glucocorticoid receptor signaling (AID 588532; active = well fitted curve in the direction sought with a large enough effect in the signal ratio, with a control signal flat; the % refers to the signal ratio;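 note: 100% = dexamethasone at 0.1 µM and 0% = DMSO only wells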). The settings on record: HeLa MMTV-bla, beta-lactamase ratio, agonist, 18 h; stronger effect = higher value; percent of dexamethasone control, DMSO zero. Summed up: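 HeLa GRE-bla reporter cells; 18 h compound exposure at 37 C; 2 h CCF4 loading at room temperature; fluorescence at 460 and 530 nm; EC50 by Hill equation.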
Chain of Glucocorticoid receptor (Homo sapiens) (P04150 whole entry, looked up): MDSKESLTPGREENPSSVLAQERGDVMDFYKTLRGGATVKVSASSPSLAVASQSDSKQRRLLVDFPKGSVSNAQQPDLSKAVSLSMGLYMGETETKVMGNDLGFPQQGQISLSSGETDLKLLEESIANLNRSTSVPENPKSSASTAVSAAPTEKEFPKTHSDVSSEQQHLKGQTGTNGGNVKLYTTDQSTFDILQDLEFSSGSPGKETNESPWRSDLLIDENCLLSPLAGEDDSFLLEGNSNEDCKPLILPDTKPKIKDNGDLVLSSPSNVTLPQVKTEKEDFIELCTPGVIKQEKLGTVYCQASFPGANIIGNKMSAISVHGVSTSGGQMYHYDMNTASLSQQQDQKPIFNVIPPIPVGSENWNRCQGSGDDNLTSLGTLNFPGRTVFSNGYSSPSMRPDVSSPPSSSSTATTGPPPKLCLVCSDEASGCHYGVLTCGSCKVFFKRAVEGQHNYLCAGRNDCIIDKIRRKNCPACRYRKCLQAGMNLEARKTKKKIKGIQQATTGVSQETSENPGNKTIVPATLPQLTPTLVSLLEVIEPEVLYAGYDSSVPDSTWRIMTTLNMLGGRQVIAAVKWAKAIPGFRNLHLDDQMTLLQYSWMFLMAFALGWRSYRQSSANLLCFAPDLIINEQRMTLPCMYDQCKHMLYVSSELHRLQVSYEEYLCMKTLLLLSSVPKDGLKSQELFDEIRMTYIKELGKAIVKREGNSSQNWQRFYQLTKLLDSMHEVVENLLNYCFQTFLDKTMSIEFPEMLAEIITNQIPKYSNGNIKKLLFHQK

The target of test [15] is Peroxisome proliferator-activated receptor gamma (Homo sapiens) (UniProt P37231). Kind of test: qHTS assay for small molecule antagonists of peroxisome proliferator-activated receptor gamma signaling (AID 588537; active = well fitted inhibition curve with a large enough effect in the signal ratio, with a control signal flat, not every such curve was filed as active; the % refers to the signal ratio; note: potency is the fitted concentration of half-maximal effect). Summed up: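 Step one: plate 3000 HEK293 UAS-bla cells per well in medium with 1% stripped serum and hold 6-6.5 h at 37 C. Step two: add compound and 50 nM agonist for 16 h. Step three: CCF4 loading, fluorescence read.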
Chain of Peroxisome proliferator-activated receptor gamma (Homo sapiens) (P37231 whole entry, looked up): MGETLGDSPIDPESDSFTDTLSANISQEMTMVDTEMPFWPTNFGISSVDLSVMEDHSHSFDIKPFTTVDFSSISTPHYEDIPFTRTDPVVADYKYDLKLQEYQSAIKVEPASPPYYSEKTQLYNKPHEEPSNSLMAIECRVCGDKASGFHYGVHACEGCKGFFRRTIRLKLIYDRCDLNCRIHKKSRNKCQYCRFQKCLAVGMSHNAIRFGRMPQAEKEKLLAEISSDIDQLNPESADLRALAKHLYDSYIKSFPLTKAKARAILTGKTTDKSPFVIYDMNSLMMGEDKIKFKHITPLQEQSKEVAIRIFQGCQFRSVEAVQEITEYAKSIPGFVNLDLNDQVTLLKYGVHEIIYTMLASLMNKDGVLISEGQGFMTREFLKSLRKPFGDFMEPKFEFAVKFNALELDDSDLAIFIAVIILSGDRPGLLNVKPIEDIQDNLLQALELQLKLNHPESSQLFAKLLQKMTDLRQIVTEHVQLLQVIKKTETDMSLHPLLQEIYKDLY

For test [16], the target named is Vitamin D3 receptor (Homo sapiens) (UniProt P11473). Nature of the test: qHTS assay for small molecule agonists of vitamin D receptor signaling (AID 588543).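 Note: 0% = DMSO basal and 100% = reference agonist control.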 In a few lines: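 Agonist-mode beta-lactamase reporter: HEK293T VDR-UAS-bla cells in charcoal-stripped 2% FBS, compound series 16 h 37 C, CCF4 2 h RT. EC50 from Hill fit, scaled against DMSO and 50 nM calcitriol control.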
Chain of Vitamin D3 receptor (Homo sapiens) (P11473 whole entry, looked up): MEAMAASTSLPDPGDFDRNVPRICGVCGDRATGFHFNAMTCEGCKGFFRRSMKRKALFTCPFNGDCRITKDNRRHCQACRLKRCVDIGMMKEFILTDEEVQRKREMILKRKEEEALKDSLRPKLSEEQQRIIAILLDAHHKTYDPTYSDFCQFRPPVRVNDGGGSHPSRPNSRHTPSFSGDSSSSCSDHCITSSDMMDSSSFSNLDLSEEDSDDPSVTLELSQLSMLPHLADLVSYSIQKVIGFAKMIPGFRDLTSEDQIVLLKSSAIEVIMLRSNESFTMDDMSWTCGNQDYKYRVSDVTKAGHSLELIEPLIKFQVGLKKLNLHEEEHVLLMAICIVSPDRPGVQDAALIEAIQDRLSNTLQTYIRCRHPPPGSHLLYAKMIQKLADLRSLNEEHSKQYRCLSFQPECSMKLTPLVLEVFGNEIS

Test [17] has as its target Voltage-gated inwardly rectifying potassium channel KCNH2 (Homo sapiens) (UniProt Q12809). Nature of the test: qHTS Assay for Small Molecule Inhibitors of the Human hERG Channel Activity (AID 588834; active = well fitted curve in the direction sought with a large enough effect; an effect the other way counts as inactive or inconclusive;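 note: potency is the fitted concentration of half-maximal effect; lower thallium flux fluorescence means stronger hERG block; nearly all actives have a fitted effect of over 50% in size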). Summed up: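 Kinetic FDSS fluorescence; U2OS + hERG BacMam (~100 virus particles/cell); FluxOR Tl+ flux; ~10 min cpd; AC50 (Hill).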
The nature of test [18]: qHTS assay for small molecule agonists of the antioxidant response element (ARE) signaling pathway (AID 651741; active = well fitted activation curve with a large enough effect in the signal ratio; the % refers to the signal ratio; note: potency is the fitted concentration of half-maximal effect). Summed up: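 HepG2 ARE-bla cells plated at 2,000 cells/well and incubated 5 h at 37 C/5% CO2 received 23 nL compound in DMSO. After 16 h at 37 C, LiveBLAzer B/G FRET substrate was applied for 2 h at room temperature and fluorescence read.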
Test [19] can be described thus: qHTS assay for small molecule activators of the nuclear factor-kappa B (NF-kB) signaling pathway (AID 651749; active = well fitted activation curve with a large enough effect in the signal ratio; the % refers to the signal ratio; note: series mostly up to about 77 µM; % of control where 0% means no effect). The following applies: NF-kB-bla ME-180 cells, beta-lactamase FRET ratio, 16 h; activation: stronger effect = higher value. In a few lines:
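Incubation lasted 16 hr at 37C in 5% CO2 after 23 nL compound addition to ME-180 NF-kB-bla cells. Activation appears as beta-lactamase-mediated FRET loss.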

Test [20] in a line: qHTS assay for environmental chemicals that activate the Aryl hydrocarbon Receptor (AhR) signaling pathway (AID 651777; active = well fitted curve in the direction sought with a large enough effect; an effect the other way counts as inactive or inconclusive; note: % of control where 0% means no effect; nearly all actives have a fitted effect of over 15% in size). The following applies: 1A2-DRE human hepatoma cells, luciferase, 24 h; activation: stronger effect = higher value. In a few lines: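 Following a 24 hr incubation with test chemicals at 37 C and 5% CO2, 1A2-DRE human hepatoma cells received One-Glo reagent; after 30 min at room temperature, luciferase output reflected CYP1A2 induction via AhR.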

The target in test [21] is Peroxisome proliferator-activated receptor alpha (Homo sapiens) (UniProt Q07869). Nature of the test: qHTS assay for small molecule agonists of the peroxisome proliferator-activated receptor alpha (PPARalpha) signaling pathway (AID 651778; active = well fitted curve in the direction sought with a large enough effect; an effect the other way counts as inactive or inconclusive; note: % of control where 0% means no effect). The settings on record: PathHunter PPARalpha complementation, chemiluminescence, 6 h; stronger effect = higher value. In a few lines:
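Enzyme-fragment complementation assay in which ligand-bound PPARalpha translocates and forms an active enzyme that generates chemiluminescence. Cells were plated overnight, exposed to compound for 6 hr at 37 C, and then given detection reagent for 60 min at room temperature.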

Test [22] is described as follows: S16 Schwann cell PMP22 intronic element beta-lactamase assay (AID 624044). Note: potency is the fitted concentration of half-maximal effect; nearly all actives have a fitted effect of over 15% in size. Summed up: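 Rat S16 Schwann cells with beta-Lac driven by a PMP22 intronic element, compound-treated 24 h at 37 °C. LiveBLAzer FRET B/G read: 460 nm normalized to potassium clavulanate vs DMSO; 535 nm FRET as viability; concentration-effect curves classified.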

Chain of Bile acid receptor (Homo sapiens) (Q96RI1 whole entry, looked up): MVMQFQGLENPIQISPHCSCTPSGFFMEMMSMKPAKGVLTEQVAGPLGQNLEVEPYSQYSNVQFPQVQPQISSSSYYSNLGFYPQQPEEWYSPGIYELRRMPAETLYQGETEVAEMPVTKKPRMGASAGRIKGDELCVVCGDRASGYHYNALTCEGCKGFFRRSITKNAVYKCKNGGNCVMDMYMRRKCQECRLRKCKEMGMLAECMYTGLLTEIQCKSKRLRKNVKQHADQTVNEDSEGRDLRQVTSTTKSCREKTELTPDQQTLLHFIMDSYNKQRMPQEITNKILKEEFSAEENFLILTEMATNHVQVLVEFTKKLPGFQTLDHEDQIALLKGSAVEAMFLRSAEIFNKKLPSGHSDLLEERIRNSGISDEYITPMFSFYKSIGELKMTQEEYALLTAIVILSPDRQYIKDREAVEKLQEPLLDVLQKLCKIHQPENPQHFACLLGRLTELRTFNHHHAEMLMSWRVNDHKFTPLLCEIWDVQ
Chain of Peroxisome proliferator-activated receptor delta (Homo sapiens) (Q03181 whole entry, looked up): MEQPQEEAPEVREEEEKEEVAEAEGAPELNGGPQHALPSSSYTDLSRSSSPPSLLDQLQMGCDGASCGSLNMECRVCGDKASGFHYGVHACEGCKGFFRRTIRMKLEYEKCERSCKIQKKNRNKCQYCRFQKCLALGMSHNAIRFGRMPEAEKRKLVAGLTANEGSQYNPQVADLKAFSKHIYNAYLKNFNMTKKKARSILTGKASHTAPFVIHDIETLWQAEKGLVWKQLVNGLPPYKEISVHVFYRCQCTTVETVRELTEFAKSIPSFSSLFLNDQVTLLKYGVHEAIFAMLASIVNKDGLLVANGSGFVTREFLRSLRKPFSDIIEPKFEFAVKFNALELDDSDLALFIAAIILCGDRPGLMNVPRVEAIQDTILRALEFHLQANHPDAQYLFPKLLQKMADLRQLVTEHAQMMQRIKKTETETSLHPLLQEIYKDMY
Chain of Cytochrome P450 3A4 (Homo sapiens) (P08684 whole entry, looked up): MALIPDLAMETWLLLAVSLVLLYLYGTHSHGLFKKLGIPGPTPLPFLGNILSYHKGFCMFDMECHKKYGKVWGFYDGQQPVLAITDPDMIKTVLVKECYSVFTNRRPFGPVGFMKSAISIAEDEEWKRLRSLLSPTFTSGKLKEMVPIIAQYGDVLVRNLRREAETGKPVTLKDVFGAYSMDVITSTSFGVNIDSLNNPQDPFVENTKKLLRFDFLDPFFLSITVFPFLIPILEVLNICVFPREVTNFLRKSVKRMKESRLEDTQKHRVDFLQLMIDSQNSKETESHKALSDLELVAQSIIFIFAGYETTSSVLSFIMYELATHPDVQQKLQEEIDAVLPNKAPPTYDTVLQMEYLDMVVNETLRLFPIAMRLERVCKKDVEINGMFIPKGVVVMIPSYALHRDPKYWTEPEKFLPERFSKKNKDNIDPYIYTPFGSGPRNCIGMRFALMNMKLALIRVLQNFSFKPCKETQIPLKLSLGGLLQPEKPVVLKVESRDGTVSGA
Chain of Voltage-gated inwardly rectifying potassium channel KCNH2 (Homo sapiens) (Q12809 whole entry, looked up): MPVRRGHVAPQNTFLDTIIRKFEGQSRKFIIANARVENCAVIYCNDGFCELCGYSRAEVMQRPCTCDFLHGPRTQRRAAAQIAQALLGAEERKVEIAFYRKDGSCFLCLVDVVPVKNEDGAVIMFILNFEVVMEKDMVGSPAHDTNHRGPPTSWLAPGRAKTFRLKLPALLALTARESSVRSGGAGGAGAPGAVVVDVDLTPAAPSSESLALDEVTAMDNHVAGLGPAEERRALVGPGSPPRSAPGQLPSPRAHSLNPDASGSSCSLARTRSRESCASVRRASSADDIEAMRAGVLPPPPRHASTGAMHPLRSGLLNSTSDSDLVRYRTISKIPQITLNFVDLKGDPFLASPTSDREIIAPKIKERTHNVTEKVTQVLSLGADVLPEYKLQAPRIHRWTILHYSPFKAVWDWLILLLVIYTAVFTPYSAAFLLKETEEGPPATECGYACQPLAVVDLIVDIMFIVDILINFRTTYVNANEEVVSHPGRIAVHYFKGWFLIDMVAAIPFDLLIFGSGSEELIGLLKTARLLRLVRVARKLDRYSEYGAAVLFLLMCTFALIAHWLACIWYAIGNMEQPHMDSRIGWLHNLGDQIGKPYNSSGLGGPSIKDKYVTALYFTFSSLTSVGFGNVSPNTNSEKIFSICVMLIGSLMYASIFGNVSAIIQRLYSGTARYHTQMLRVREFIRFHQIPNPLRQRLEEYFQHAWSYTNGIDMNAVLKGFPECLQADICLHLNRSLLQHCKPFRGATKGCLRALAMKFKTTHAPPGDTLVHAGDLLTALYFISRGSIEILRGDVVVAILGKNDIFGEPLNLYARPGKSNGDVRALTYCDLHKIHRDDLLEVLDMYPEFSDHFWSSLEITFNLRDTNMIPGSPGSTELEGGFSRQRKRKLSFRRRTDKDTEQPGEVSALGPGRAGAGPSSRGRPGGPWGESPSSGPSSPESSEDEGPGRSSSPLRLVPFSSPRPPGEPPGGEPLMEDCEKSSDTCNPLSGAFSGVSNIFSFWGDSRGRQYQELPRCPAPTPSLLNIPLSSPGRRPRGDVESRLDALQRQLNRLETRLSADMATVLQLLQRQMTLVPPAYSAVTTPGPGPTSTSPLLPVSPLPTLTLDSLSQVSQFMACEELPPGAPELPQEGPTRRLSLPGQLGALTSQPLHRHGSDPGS

In the case of `COc1cc(CNC(=O)CCCCC=CC(C)C)ccc1O`, the parasite growth, % of DMSO control in test [1] was determined as 92.4%. For the same compound, the parasite growth remaining, % of DMSO control (lower = more inhibition) in [2] amounted to 103%. The parasite growth, % of control (lower = inhibition) in test [3] is 129%. In test [4], this compound yielded a growth, % of control of 105%. For the same compound, the Potency entry in [5], in test [6], in test [7] and in [8] was “inactive” each time.

With `C[C@H]1[C@H](NC(=O)C(=NOC(C)(C)C(=O)O)c2csc(N)n2)C(=O)N1S(=O)(=O)O`, in test [1], the parasite growth, % of DMSO control was 97.7%. Moreover, the parasite growth remaining, % of DMSO control (lower = more inhibition) in [2] amounted to 91.7%. For the same compound, the Potency entry in [5], in test [6], in test [7] and in test [8] was “inactive” throughout.

Consider `CC(=O)c1ccccn1`, for which the activation in test [9] is -4.62% (inactive). Moreover, the Potency result in test [5], in test [6], in [7] and in test [8] was “inactive” throughout.

Consider `CCC(=O)OCCc1ccccc1`, for which the activation in [9] was 0.429% (inactive). Moreover, the Potency entry in [5], in test [6], in [7] and in [8] was “inactive” each time.

`C=CCCCCCCCCC=O`: the Potency entry in test [10], in test [5], in [6], in [7] and in [8] was “inactive” in each case.

Take `O=C(Nc1ccccc1)Nc1ccccc1`: the Potency result in [10], in [5], in [6], in test [7] and in [8] was “inactive” throughout.

For `COC(=O)CCCC(=O)OC`, the activation in test [9] was -3.54% (inactive). The Potency entry in test [5], in test [6], in test [7] and in test [8] was “inactive” each time.

For the compound `CC(C)=CCC/C(C)=C/CC/C(C)=C/CO`, the Potency entry in test [10], in test [5], in [6], in test [7] and in test [8] was “inactive” throughout.

With `c1ccc(Nc2cccc3ccccc23)cc1`, the Potency in test [11] is 31.6 µM (active); in [13] it was 31.6 µM (active); in [15] it was 39.8 µM (active) and 44.7 µM (active); in test [17], 28.2 µM (active); in [18], 42.2 µM (active) and 24.3 µM (active). Further, the Potency entry in test [12], in [16], in test [5], in test [6], in test [7] and in test [8] was “inactive” throughout. In addition, the activation is 4.55% (inactive) in test [14], -0.293% (inactive) in [19] and 4.97% (inactive) in test [20]. The max response in test [21] is -0.23% (inactive).

Take `CC[C@H]1CN2CCc3cc(OC)c(OC)cc3[C@H]2C[C@@H]1C[C@@H]1NCCc2cc(OC)c(OC)cc21`: the Potency was 0.562 µM (active) in test [22]; 0.385 µM (active) in test [5]; 0.432 µM (active) in [6]; 0.544 µM (active) in test [7]; 0.432 µM (active) in test [8].

Turning to `CCCCC=O`, the activation in test [9] is 1.59% (inactive). Besides, the Potency result in test [5], in test [6], in [7] and in [8] was “inactive” throughout.

`C/C=C/C=C/CCCCCCCO`: in test [9], the activation was -0.999% (inactive). In addition, the Potency entry in test [10], in test [5], in test [6], in test [7] and in [8] was “inactive” in each case.

For the compound `COC(=O)CCC(=O)OC`, the activation in test [9] is 2.67% (inactive). For the same compound, the Potency entry in test [10], in test [5], in [6], in test [7] and in test [8] was “inactive” each time.

Regarding `CC1=C(/C=C/C(C)=C/C=C/C(C)=C\C=O)C(C)(C)CCC1`, in test [9], the activation was 25.7% (inactive). In addition, the Potency result in [5], in test [6], in test [7] and in [8] was “inactive” throughout.

Consider `CCC(CC)[C@H](NC(C)=O)[C@@H]1[C@H](O)[C@@H](C(=O)O)C[C@@H]1N=C(N)N`, for which the parasite growth, % of DMSO control in [1] came to 81.5%. The parasite growth remaining, % of DMSO control (lower = more inhibition) in test [2] amounted to 98.5%. The Potency entry in [5], in [6], in test [7] and in test [8] was “inactive” each time.

Take `C=CC(C)(O)CCC=C(C)C` (configuration not stated): in [9], the activation was -2.97% (inactive) and 2.71% (inactive). Moreover, the Potency entry in [5], in test [6], in [7] and in test [8] was “inactive” throughout.

For `CC(C)Nc1nc(N)nc(Cl)n1`, the Potency result in [10], in [5], in test [6], in [7] and in [8] was “inactive” throughout.
